# Data reported in PubChem BioAssay AID1345083 (National Center for Advancing Translational Sciences (NCATS), 2018).
# The whole screen tested about 94,000 compounds, of which about 6,200 (6.6%) were called active. Not shown: some 31% with an inconclusive outcome. This is one part of a sample in which actives are shown more often than they occur. Unmarked numbers belong to inactive results. Calls come from the whole dose curve; as a rule, active = well fitted inhibition curve with a large enough effect; inconclusive = small, poorly fitted or top-dose-only effect; inactive = flat fitted curve, though single readings scatter.
# Experiment: Cytotoxic Profiling in HEK 293 Cell Line of Diverse Libraries Using Quantitative High-Throughput Screening; note: nearly all actives have a fitted effect of over 60% in size
# Details: HEK 293 viability, ATP luminescence (CellTiter-Glo), 48-72 h; series mostly up to 115 µM; activity change, negative = cytotoxicity: at the top concentration
# Method in brief: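 ATP-coupled CellTiter-Glo luminescence served as viability read-out, recorded 10 min after reagent addition at room temperature. HEK 293 cells, 250 cells/well, had been incubated with pintool-transferred compound for 48 or 72 hr at 37 degree Celsius.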
# % is set by controls: 0 for no effect and ±100 for the full control effect; potency is the fitted concentration of half-maximal effect.
SMILES,outcome,"activity change, negative = cytotoxicity",Potency
C=CCNC(=O)C(NC(=O)c1cccc(OC)c1)C1CCN(C(=O)c2ccccc2F)CC1 (centres undefined),–,-9.02%,–
Cc1ccc(C2Cn3cnc(C(=O)N4CCC(C(=O)NCc5cccc(Cl)c5)CC4)c3CO2)cc1 (centres undefined),–,-16.9%,–
CCN1c2cc(C(=O)NCc3ccccc3C(F)(F)F)ccc2C(=O)N2CCCCCC21 (centres undefined),–,–,39.8 µM (active)
CC(=O)N1CCc2ccc(C(=O)N3CCCCCC3)cc21,–,-7.22%,–
Cc1ccccc1CNC(=O)C1CCCN(Cc2cccnc2)CCC(=O)NCC1 (centres undefined),–,-7%,–
CC1CCN(c2ccc(CNC(=O)CN3CCCc4nc(C5CC5)ncc4C3=O)cc2)CC1,–,-1.31%,–
O=C(c1ccoc1)N1CCC(Oc2ncccc2C(=O)N2CCOCC2)C1 (centres undefined),–,2.21%,–
COc1ccccc1-c1cccc(C(=O)N2CCC[C@H]2C(=O)N(C)C)c1,–,-0.487%,–
Cc1cnc(-c2cccnc2)n1C1CCN(S(=O)(=O)c2cccc(F)c2)CC1,inactive,–,–
O=C(N[C@@H]1CN(C(=O)c2ccc3nc[nH]c3c2)CC[C@@H]1CO)C1CC1,–,-3.61%,–
O=C(NCc1cccnc1)C1CCCN(c2ccnc3ccnn23)C1 (centres undefined),–,-27.3%,–
O=C(NC1CCN(c2cc(C(F)(F)F)ncn2)CC1)c1ccc(F)cc1,–,3.44%,–
COCCn1c(=O)n([C@H]2CCCN(C(=O)c3cc(C)n(C)n3)C2)c2ncccc21,–,0.0693%,–
C#CCNC(=O)C1CCN(Cc2ccccc2-c2ccccc2F)CC1,–,-26.1%,–
CNC(=O)[C@@H]1C[C@@H](O)CN1C1CCN(C(=O)c2ccc(OC)c(F)c2)CC1,inactive,–,–
O=C(CN1C(=O)NC2(CCOCC2)C1=O)Nc1cccc(Br)c1,–,-9.49%,–
Cc1nn(-c2ccccc2)c2c1C(C(C)C)N(C1CN(C(=O)c3ccccc3Cl)C1)C2=O (centres undefined),–,-14.1%,–
CNC(=O)[C@@H]1C[C@@H](n2cc(CN(C)C(=O)Nc3ccc(C)c(C)c3)nn2)CN1,–,-17.4%,–
COc1ccc(-n2nc(C3CCN(C(=O)c4ccc(Cl)nc4)CC3)[nH]c2=O)cc1,–,1.41%,–
COc1cc(=O)n2c(c1C(=O)Nc1cc(C)ccc1C)CCCC2,–,5.72%,–
O=C(Nc1cccc(Cl)c1)[C@@H]1C[C@H](c2ccc(F)cc2)N([S+](=O)([O-])C2CC2)C1,–,–,79.4 µM (active)
C[C@@H](NC(=O)c1cccnc1)c1c(-c2ccc(F)cc2)noc1C(=O)O,inactive,–,–
Cc1ncc(C(=O)N2CCCC(c3cc(N4CCOCC4)nc(C)n3)C2)cn1 (centres undefined),–,-4.68%,–
CC(C)Cc1cc(CNc2nc(C(C)(C)C)nc3c2cnn3C)no1,–,–,35.5 µM (active)
O=C(N[C@H]1[C@H](O)[C@H](O)C[C@@H]1c1ccncc1)c1ccccn1,–,-11.5% [at 172 µM],–

SMILES,outcome,"activity change, negative = cytotoxicity",Potency
Cc1ccc(C)c(CNC(=O)c2ccc3c(c2)N(S(=O)(=O)c2ccccc2)CC3)c1,–,-28.2%,–
CSc1ccc(-c2cccc(CN3CCC(N[S+](=O)([O-])c4cccs4)CC3)c2)cc1,–,–,22.4 µM (active)
CCOc1ccc2c(n1)CCN(C(=O)c1nccn1C)C2,–,-2.75%,–
CCOC(=O)C1=C(C)NC(=O)NC1c1ccccc1 (centres undefined),–,-2.03%,–
Cc1ccc(-c2nc(C3CC(=O)N(c4ccc(Cl)cc4)C3)no2)cc1C (centres undefined),–,-27.1%,–
Cc1noc2c(NC3CCCCC3)cc(-c3ccsc3)nc12,–,–,89.1 µM (active)
CC(C)(CC(=O)O)CC(=O)N[C@H]1CO[C@H]2[C@@H]1OC[C@@H]2n1nnnc1-c1ccccc1,inactive,–,–
COc1ccccc1-c1ccc(CN2CCC(NC(=O)c3ccc(Cl)nc3)C2)cc1 (centres undefined),–,–,50.1 µM (active)
CSc1ccc(CNC(=O)c2cc3c(N4CCSCC4)nc(C)cn3n2)cc1,–,-26%,–
CN1C(=O)c2cccn2CC1C(=O)Nc1ccc(F)cc1F (centres undefined),–,3.42%,–
CC(=O)Nc1ccc(-c2c(-c3ccc4c(c3)OCO4)nn(-c3cc(C)ccc3C)c2OC(C)=O)cc1,–,–,39.8 µM (active)
O=C(Nc1ccccc1)N1CCc2nc(-c3ccccc3)nc(-c3ccc(Cl)cc3)c2C1,–,-24.8%,–
CC(=O)Nc1cccc(OCC2CN(Cc3cccc(C(F)(F)F)c3)C(=O)c3c(ccnc3-c3ccc(OCC(=O)O)cc3)O2)c1 (centres undefined),–,-9.98%,–
O=C(Cn1ccn2nc(-c3ccc(F)cc3)c(CO)c2c1=O)Nc1ccc(F)cc1F,–,11.8%,–
Cc1ccc(S(=O)(=O)N2CCCC(CCC(=O)N(C)C)C2)cc1 (centres undefined),inactive,–,–
Cc1ccc(NC(=O)CC2CCCN(c3cn[nH]c(=O)c3)C2)cc1F (centres undefined),–,-5.38%,–
CCN1c2cc(C(=O)Nc3ccc(SC)cc3)ccc2C(=O)N2CCCCCC21 (centres undefined),–,–,22.4 µM (active)
O=C(Nc1ccc(Cl)cc1)C1CCN(C(=O)c2ncn3c2COC(c2ccc(F)cc2)C3)CC1 (centres undefined),–,-27.3%,–
COc1ccc(CCC(=O)NCC(=O)N2CCCCCCNC(=O)CC2c2ccccc2)cc1 (centres undefined),–,-2.36%,–
O=C(Nc1ccccc1Br)N1CCC2(CC1)SCC(=O)N2Cc1ccco1,inactive,–,–
CNC(=O)N1CCC2(CC1)CC(Cc1cccc(F)c1)CCO2 (centres undefined),–,-28.8%,–
CCCNC(=O)CCC1CCN(C(=O)c2ccc(C)cc2)CC1,–,5.93%,–
CN(C)C[C@H]1O[C@@H]2C[C@@H](CC(=O)N3CCC(F)(F)C3)O[C@@H]2[C@@H]1O,inactive,–,–
CN(Cc1cccnc1)C1CN(C(=O)c2ccnn2C)C1,–,–,inactive
C1CCC(COCCc2noc(C3CNC3)n2)C1,–,–,6.31 µM (active)

SMILES,outcome,"activity change, negative = cytotoxicity",Potency
NCc1ccccc1-c1ccc(F)cc1,–,-28.9% [at 172 µM],–
CCCN1C(=O)NC(Cc2nc(-c3cccnn3)no2)C1=O (centres undefined),–,-0.719%,–
CN(C)CC(O)COc1ccc(CN(C)C2CCSCC2)cc1 (centres undefined),–,2.5%,–
CN(C)C[C@@H]1CN(Cc2ccccn2)C[C@H]1NC(=O)c1cc(Cl)ccc1F,–,–,44.7 µM (active)
O=C(Cc1ccc(F)cc1)NC1CCN(c2cc(-c3ccc(Cl)cc3)[nH]n2)CC1,–,1.39%,–
COc1ccc(CN2CCC3(CC2)Cc2ccccc2CNC3=O)cn1,–,-2.09%,–
Cc1noc(C)c1[S+](=O)([O-])NC1CCN(Cc2ccc(-c3ccsc3)cc2)C1 (centres undefined),–,–,39.8 µM (active)
CC(=O)N1CCN(C(=O)C[C@@H]2c3nc(NC(=O)c4cccs4)sc3C[C@@H]3[C@](C)(CO)[C@H](O)CC[C@]32C)CC1,–,2.61%,–
CSc1ccc(CNC(=O)c2noc(-c3ccc(C)cc3)n2)cc1,–,5.61%,–
COCC1CN(C2CCC2)CC12CCN(C(=O)CCc1ccccc1)CC2 (centres undefined),–,–,31.6 µM (active)
CC1=C[C@@H](CN(CC2CC2)CC2CC2)[C@H](C(C)C)C[C@H]1Cc1nc2c(C)cccc2[nH]1,–,–,89.1 µM (active)
Cc1noc(-c2ccc(OC3CN(C(=O)C4CCOC4)C3)cc2)n1 (centres undefined),–,-28.8%,–
O=C1CCN(C(=O)c2nccc3ccccc23)CCOCCN1,–,-0.481%,–
O=[S+]([O-])(c1ccccc1)N1CCCC2(CC(c3ccccn3)=NO2)C1 (centres undefined),–,-4.29%,–
CCN1C(=O)CCN(Cc2cnn(CC)c2C)CC12CCOCC2,–,-8.32%,–
CC1(c2noc(C3CCOCC3)n2)CCN(Cc2c(F)cccc2Cl)CC1,–,-21.5%,–
CC1=C[C@@H](CN2CCN(CCO)CC2)[C@H](C(C)C)C[C@H]1Cc1nnc(-c2ccc(C)cc2)o1,–,–,31.6 µM (active)
CC(C)(C)C(=O)Nc1cc(C2CC2)nn1-c1ccccc1,–,0.126% [at 172 µM],–
O=C(O)CC1(CC(=O)N2CCN3C(=O)c4cc(-c5ccsc5)ccc4NC(=O)[C@H]3C2)CCCC1,inactive,–,–
COc1ccccc1Nc1ccnc(N2CCC(C(=O)NCc3ccc(C(F)(F)F)cc3)CC2)n1,–,–,31.6 µM (active)
CC1=C[C@@H](CNS(=O)(=O)c2cccc(C#N)c2)[C@H](C(C)C)C[C@H]1CC(=O)N(C)Cc1cccnc1,–,–,39.8 µM (active)
Cc1ccccc1C(=O)N1C(C(=O)NCC2CCCO2)COC12CCN(C(=O)c1cccs1)CC2 (centres undefined),–,-23.6%,–
CC(=O)N1CCC(Oc2ccc(Cl)cc2C(=O)N2CCN(CC3CC3)CC2)CC1,inactive,–,–
O=C([C@@H]1C[C@H](F)CN1C(=O)Nc1ccccc1)N1CCCCC1,–,0.832%,–
O=C(NC1CC1)c1ccc(CC2CCN(C(=O)C3CCOC3)CC2)cc1 (centres undefined),–,-11.7%,–

SMILES,outcome,"activity change, negative = cytotoxicity",Potency
COCCN1Cc2cc(OC)ccc2N(CC(O)COc2ccc(OC)cc2)CCC1=O (centres undefined),–,-16.6%,–
Cn1cnc(S(=O)(=O)N2CCOCCNC(=O)[C@@H]3CCC[C@@H]32)c1,inactive,–,–
COC(=O)CCNC(=O)C1c2ccccc2C(=O)N(CC(C)C)C12CCCC2 (centres undefined),–,-8.33%,–
CCNC(=O)[C@@H]1C[C@H](n2cc(CN(C)C(=O)OC)nn2)CN1,–,0.184%,–
COc1cccc(N2CCN(C(=O)C3(c4ccc(NC(C)=O)cc4)CCC3)CC2)c1,–,-13.8%,–
CC(=O)N1Cc2ccccc2CC2(CCCN(Cc3ccncc3)C2)C1 (centres undefined),–,-1.66%,–
Cc1ccc(NC(=O)c2nnn3c2COC(c2ccc(F)cc2)C3)c(Br)c1 (centres undefined),–,2.77%,–
O=C(C1CCC1)N1CCC(Cc2nc(-c3cccnc3)n[nH]2)C1 (centres undefined),–,6.91%,–
COc1ccccc1CN1CC[C@H](CNC(C)=O)[C@H](N(C)C)C1,–,-6.07%,–
C=CCN1C[C@@H]2CN(C(=O)CCc3cccc(OC)c3)C[C@]2(C(=O)O)C1,–,-5.09%,–
CCCc1sc(NC(=O)C[C@H]2NC(=O)c3ccccc3NC2=O)nc1C(=O)OC,–,-32.3%,–
COc1ccc(C)cc1NC(=O)Cn1nc2n(c1=O)CCCC2,–,1.29%,–
O=C(NCc1ccc2c(c1)OCO2)C1CN(C2CCCCC2)C(=O)N1 (centres undefined),–,-24.3% [at 172 µM],–
O=[S+]1([O-])NCC2(CCN(CC3CC3)CC2)Oc2ncccc21,–,2.72%,–
Cc1nc(C)c(C(=O)N2CCC3(CC2)CC(N2CCCC2)CCO3)s1 (centres undefined),–,0.51%,–
CCOC(=O)N1CCC(N2CCN(Cc3ccccc3F)C(CCO)C2)CC1 (centres undefined),–,-1.09%,–
CNC(=O)CN(C)C(=O)[C@@H]1CN(c2ncccn2)C[C@H]1COC,–,-1.47%,–
Cc1ccc(N2Cc3c(NC4CCCCC4)ncnc3N(C)CC2=O)cc1,inactive,–,–
CCc1nc(-c2c3n(c(=O)n(CC(=O)NC4CCCCC4)c2=O)CCCC3)no1,–,4.44%,–
CCCCCC(=O)N1CC[C@H]2COC(=O)N2c2cc(F)ccc2C1,–,-1.72% [at 172 µM],–
Cc1ccc(S(=O)(=O)N(C)CC2CCOCC2)cc1F,–,-30.7%,–
O=C(Nc1cccn2nc(C3CCC3)nc12)c1cccc(F)c1,–,–,39.8 µM (active)
Cn1ccc(C(=O)N2C[C@H]3CN(C4CCOCC4)C[C@@]3(C(=O)O)C2)n1,–,-0.816%,–
O=C(CCC[C@@H]1[C@H]2CCCN3CCC[C@@H](CN1C(=O)c1cccnc1)[C@@H]23)NCCCc1ccccc1,–,-21.4%,–
